Assay results published in the supplement of paper PMC10849652.
Of roughly 8,800 targets only a part is listed; those with a hit were picked by preference. About 0.5% of all pairs of compound and target were hits.

Key:
Experiment in all cases: log2 fold change, soluble protein after heating vs DMSO (PISA); higher = thermal stabilisation; K562 lysate, 10 uM; active = over 0.2 and 3.5 SD of the protein, either way, in both replicates (recomputed)
erlotinib = compound: C#Cc1cccc(Nc2ncnc3cc(OCCOC)c(OCCOC)cc23)c1 [erlotinib]
Outline: (§1)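 To prepare the extract, K562 pellets were dounce-homogenised in PBS pH 7.4 with 1 mM MgCl2, giving crude material at 1 mg/mL protein. This was treated with 10 μM compound for 30 min, then heated in aliquots for 3 min over 48°C-58°C before pooling and addition of NP-40 to 0.5% at 4°C. Centrifugation at 21,000xg for 90 min left soluble protein in the supernatant, which TMTpro 16plex LC-MS/MS quantified with equalised channel sums. Results are log-two fold changes in thermal stability compared with solvent controls, from duplicates.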

[1] = compound: C/C(=N\NC(=O)C1=CC(=CC=C1)S(=O)(=O)N2CCOCC2)/C3=C(C=CC(=C3)Cl)O
Outline: as §1

[2] = compound: C1=CC(=CC=C1C2=NC3=C(N2)C=C(C=C3)C(=O)N)OC4=CC=C(C=C4)Cl
Outline: as §1

[3] = compound: C1=CC2=C(C=CC(=C2)/C=C\3/C(=O)NC(=NCC4=CC=CS4)S3)N=C1
Outline: as §1

[4] = compound: C1=CC2=NC=CN=C2C=C1/C=C/3\C(=O)NC(=O)S3
Outline: as §1

[5] = compound: C1=CC=C(C=C1)C2=NC(=C(N2)C3=CC=NC=C3)C4=CC(=C(C=C4)Cl)O
Outline: as §1

[6] = compound: C1=CC=C2C(=C1)C3=NNC4=CC=CC(=C43)C2=O
Outline: as §1

[7] = compound: C1CCN(C1)C(=O)NC2=CC=CC(=C2)NC3=NC=C(C(=N3)NCCC4=CN=CN4)Br
Outline: as §1

[8] = compound: C1CN(CCC1(CC2=CC=C(C=C2)Cl)N)C3=NC=NC4=C3C=CN4
Outline: as §1

IRAK-1-4 Inhibitor I = compound: C1COCCN1CCN2C3=CC=CC=C3N=C2NC(=O)C4=CC(=CC=C4)[N+](=O)[O-] [IRAK-1-4 Inhibitor I]
Outline: as §1

ibrutinib = compound: C=CC(=O)N1CCC[C@@H](n2nc(-c3ccc(Oc4ccccc4)cc3)c3c(N)ncnc32)C1 [ibrutinib]
Outline: as §1

[9] = compound: CC(=O)c1cnc2ccc(-c3cc(Cl)c(O)c(Cl)c3)nc2c1N[C@H]1CC[C@H](CN(C)C)CC1
Outline: as §1

ralimetinib = compound: CC(C)(C)Cn1c(N)nc2ccc(-c3[nH]c(C(C)(C)C)nc3-c3ccc(F)cc3)nc21 [ralimetinib]
Outline: as §1

[10] = compound: CC(C)(O)CC(=O)NCCn1ccc2ncnc(Nc3ccc(Oc4cccc(C(F)(F)F)c4)c(Cl)c3)c21
Outline: as §1

[11] = compound: CC(C)C1=C2N=C(C=C(N2N=C1)NCC3=CC=CC=C3)NCCCCCCN
Outline: as §1

[12] = compound: CC1=C(C(CC(=O)N1)C2=CC=C(C=C2)C(F)(F)F)C(=O)NC3=C(C=C4C(=C3)C=NN4)F
Outline: as §1

[13] = compound: CC1=C(C2=C(C=C1)C(=O)C3=CC=CC=C3N2CCCN)C
Outline: as §1

[14] = compound: CC1=C(C=C(C=C1)NC(=O)C2=CC(=CC=C2)C(C)(C)C#N)NC3=CC4=C(C=C3)N=CN(C4=O)C
Outline: as §1

[15] = compound: CC1=C(C=C(C=C1)NC(=O)C2=CC(=CC=C2)N(C)C)NC(=O)C3=CC=C(C=C3)O
Outline: as §1

[16] = compound: CC1=CC=C(C=C1)SC2=C3C=C(SC3=CN=C2)C(=O)N
Outline: as §1

Measured: log2 fold change

BMS1 (UniProt Q14692)
Chain of UniProt Q14692 (Q14692 whole entry, looked up): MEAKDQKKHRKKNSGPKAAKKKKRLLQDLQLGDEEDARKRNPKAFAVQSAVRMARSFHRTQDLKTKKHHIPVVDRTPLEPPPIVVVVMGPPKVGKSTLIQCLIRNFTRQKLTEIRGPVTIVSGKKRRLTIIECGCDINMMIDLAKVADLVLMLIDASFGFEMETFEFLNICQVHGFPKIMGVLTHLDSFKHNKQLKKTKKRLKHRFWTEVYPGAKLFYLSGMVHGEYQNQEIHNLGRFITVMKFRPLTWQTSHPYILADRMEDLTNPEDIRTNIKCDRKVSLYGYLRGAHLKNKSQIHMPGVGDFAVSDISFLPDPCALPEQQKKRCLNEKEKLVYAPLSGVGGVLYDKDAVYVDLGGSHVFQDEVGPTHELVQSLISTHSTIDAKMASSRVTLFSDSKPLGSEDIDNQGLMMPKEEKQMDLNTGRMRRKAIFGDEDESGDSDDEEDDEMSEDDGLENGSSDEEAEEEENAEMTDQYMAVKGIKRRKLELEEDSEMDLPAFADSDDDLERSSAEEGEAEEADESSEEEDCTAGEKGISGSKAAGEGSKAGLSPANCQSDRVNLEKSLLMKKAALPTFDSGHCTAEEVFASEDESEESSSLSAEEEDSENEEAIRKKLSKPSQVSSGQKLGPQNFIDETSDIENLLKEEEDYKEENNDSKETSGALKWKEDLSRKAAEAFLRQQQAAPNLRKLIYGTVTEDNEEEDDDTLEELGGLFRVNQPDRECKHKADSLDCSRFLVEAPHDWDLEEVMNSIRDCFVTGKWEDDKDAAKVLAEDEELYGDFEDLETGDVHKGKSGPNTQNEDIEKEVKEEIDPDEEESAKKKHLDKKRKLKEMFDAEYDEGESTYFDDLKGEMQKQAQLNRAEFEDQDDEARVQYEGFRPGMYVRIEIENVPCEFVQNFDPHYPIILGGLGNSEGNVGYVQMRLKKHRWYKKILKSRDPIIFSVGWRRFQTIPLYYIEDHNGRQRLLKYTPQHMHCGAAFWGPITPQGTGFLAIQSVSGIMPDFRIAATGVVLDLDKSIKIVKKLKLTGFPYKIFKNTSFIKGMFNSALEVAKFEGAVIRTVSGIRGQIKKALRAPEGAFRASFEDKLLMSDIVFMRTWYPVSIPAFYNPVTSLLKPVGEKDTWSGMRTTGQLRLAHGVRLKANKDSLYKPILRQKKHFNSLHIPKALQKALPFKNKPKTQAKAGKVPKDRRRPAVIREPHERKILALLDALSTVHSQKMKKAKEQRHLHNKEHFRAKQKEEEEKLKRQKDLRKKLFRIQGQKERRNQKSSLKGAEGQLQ
inactive: erlotinib -0.029 | [1] -0.089 | [2] -0.027 | [3] 0.028 | [4] -0.046 | [5] 0.034 | [6] 0.039 | [7] 0.006 | [8] 0.01 | IRAK-1-4 Inhibitor I -0.01 | ibrutinib 0.095 | [9] 0.018 | ralimetinib 0.018 | [10] -0.041 | [11] -0.008 | [12] -0.011 | [13] 0.007 | [14] 0.049 | [15] 0.034 | [16] 0.032

CCPG1 isoform 5 (UniProt Q9ULG6)
Chain of UniProt Q9ULG6 (Q9ULG6 whole entry, looked up): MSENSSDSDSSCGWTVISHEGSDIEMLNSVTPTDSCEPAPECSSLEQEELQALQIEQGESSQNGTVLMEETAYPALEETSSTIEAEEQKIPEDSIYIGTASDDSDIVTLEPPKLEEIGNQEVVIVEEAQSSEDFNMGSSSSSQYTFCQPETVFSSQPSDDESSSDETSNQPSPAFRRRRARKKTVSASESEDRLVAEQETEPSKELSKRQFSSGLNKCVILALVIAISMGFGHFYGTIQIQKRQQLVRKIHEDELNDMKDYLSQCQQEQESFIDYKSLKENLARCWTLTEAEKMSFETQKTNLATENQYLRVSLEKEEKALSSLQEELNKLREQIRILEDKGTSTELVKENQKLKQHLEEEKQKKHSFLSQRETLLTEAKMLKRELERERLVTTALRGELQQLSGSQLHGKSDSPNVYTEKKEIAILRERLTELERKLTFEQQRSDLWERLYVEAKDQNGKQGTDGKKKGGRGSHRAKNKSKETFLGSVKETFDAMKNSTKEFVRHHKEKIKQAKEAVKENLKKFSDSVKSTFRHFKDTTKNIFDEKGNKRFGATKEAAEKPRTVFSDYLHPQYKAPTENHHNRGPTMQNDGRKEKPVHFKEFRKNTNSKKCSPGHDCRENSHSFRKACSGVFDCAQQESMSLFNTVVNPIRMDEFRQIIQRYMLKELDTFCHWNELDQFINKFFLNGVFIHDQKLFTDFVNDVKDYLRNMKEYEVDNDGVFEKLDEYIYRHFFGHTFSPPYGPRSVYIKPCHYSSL
inactive: erlotinib -0.014 | [1] 0.08 | [2] 0.082 | [3] 0.017 | [4] 0.024 | [5] 0.067 | [6] -0.119 | [7] 0.019 | [8] 0.053 | IRAK-1-4 Inhibitor I -0.03 | ibrutinib 0.021 | [9] -0.014 | ralimetinib 0.08 | [10] 0.013 | [11] 0.014 | [12] -0.004 | [13] -0.058 | [14] -0.026 | [15] -0.029 | [16] -0.102

CDK13 (UniProt Q14004)
Chain of UniProt Q14004 (Q14004 whole entry, looked up): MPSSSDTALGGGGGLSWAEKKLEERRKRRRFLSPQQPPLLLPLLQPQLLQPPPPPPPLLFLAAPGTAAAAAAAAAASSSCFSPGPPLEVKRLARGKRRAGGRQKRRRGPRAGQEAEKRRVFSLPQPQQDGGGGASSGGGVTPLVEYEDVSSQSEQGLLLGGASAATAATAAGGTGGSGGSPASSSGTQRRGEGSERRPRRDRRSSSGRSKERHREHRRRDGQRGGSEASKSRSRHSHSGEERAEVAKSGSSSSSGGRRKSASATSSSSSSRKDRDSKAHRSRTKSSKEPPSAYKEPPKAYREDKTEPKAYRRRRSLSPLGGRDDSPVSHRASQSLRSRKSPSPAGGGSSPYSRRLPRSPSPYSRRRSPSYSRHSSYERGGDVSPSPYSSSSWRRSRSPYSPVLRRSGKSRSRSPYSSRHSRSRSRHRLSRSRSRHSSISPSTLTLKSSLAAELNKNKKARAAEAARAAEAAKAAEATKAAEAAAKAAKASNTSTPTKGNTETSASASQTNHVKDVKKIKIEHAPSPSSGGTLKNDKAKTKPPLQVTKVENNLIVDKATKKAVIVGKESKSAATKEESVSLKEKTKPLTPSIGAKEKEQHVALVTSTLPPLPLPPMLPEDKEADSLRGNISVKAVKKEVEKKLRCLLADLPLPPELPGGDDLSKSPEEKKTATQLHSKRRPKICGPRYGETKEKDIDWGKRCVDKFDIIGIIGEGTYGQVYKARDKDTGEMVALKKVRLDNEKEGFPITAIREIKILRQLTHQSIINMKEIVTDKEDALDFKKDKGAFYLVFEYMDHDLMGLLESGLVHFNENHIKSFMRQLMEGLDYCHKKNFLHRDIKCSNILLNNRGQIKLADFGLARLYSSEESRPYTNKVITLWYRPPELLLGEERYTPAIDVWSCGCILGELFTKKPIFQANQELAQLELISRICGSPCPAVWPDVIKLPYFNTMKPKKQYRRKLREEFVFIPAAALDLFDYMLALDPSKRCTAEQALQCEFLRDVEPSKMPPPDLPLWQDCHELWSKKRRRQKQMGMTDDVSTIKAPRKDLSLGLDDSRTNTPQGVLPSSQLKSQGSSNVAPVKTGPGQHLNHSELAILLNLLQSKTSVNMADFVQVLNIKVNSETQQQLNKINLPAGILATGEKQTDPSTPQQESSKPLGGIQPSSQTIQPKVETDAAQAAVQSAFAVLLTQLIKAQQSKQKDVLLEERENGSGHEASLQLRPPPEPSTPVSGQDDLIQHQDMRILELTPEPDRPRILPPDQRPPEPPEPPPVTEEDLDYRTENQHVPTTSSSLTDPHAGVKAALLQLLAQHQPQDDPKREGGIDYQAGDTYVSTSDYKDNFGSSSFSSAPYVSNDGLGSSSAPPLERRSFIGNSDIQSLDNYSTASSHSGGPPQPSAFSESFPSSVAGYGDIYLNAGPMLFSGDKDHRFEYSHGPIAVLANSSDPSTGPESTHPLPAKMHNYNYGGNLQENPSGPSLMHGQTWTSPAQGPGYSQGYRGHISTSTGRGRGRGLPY
active: [9] 0.271
inactive: erlotinib -0.136 | [1] -0.041 | [2] -0.089 | [3] -0.052 | [4] 0.01 | [5] -0.071 | [6] 0.127 | [7] 0.091 | [8] -0.025 | IRAK-1-4 Inhibitor I -0.044 | ibrutinib -0.038 | ralimetinib 0.031 | [10] 0.141 | [11] -0.056 | [12] -0.039 | [13] 0.041 | [14] -0.104 | [15] -0.028 | [16] -0.022

CDC7 (UniProt O00311)
Chain of UniProt O00311 (O00311 whole entry, looked up): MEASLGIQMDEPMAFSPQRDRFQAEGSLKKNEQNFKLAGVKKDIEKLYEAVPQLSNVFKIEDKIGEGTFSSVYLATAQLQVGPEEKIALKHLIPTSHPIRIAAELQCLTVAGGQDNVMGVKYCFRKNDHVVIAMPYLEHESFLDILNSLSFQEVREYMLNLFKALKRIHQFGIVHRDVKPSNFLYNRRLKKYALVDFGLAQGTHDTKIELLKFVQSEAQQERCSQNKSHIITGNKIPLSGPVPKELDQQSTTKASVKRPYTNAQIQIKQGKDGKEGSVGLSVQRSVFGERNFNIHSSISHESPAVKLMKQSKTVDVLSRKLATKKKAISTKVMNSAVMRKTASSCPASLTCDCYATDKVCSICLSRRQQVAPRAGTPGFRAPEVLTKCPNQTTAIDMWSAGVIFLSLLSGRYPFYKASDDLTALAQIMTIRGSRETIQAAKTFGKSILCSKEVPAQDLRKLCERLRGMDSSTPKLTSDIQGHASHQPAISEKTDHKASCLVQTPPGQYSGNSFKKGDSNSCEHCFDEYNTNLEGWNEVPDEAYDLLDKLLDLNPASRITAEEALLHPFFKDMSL
inactive: erlotinib -0.032 | [1] 0.038 | [2] 0.038 | [3] -0.109 | [5] -0.006 | [6] -0.027 | [7] -0.003 | [8] -0.096 | IRAK-1-4 Inhibitor I 0.032 | ibrutinib 0.04 | [9] 0.09 | ralimetinib 0.014 | [10] 0.028 | [11] 0.047 | [12] 0.066 | [13] -0.011 | [14] 0.05 | [15] -0.002 | [16] -0.07
active: [4] -0.324

CAMKK2 (UniProt Q96RR4)
inactive: erlotinib -0.033 | [1] -0.028 | [2] -0.045 | [3] -0.057 | [4] -0.014 | [5] 0.005 | [6] 0.002 | [7] 0.135 | [8] 0.033 | IRAK-1-4 Inhibitor I -0.027 | ibrutinib 0.052 | ralimetinib 0.035 | [10] -0.005 | [11] 0.019 | [12] -0.011 | [13] -0.005 | [14] -0.031 | [15] 0.005 | [16] 0.014
active: [9] 0.231

CBX5 (UniProt P45973)
Chain of UniProt P45973 (P45973 whole entry, looked up): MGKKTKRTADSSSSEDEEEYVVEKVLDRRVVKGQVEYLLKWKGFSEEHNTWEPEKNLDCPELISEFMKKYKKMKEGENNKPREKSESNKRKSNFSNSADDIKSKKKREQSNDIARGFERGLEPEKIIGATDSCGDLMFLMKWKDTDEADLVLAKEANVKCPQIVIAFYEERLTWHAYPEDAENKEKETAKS
inactive: erlotinib -0.012 | [1] 0.009 | [2] 0.013 | [3] -0.001 | [4] 0.011 | [5] 0.011 | [6] 0.026 | [7] -0.007 | [8] 0.02 | IRAK-1-4 Inhibitor I 0.007 | ibrutinib -0.047 | [9] -0.007 | ralimetinib -0.024 | [10] -0.087 | [11] -0.02 | [12] -0.088 | [13] -0.02 | [14] 0.028 | [15] 0.007 | [16] -0.033

CALB2 (UniProt P22676)
Chain of UniProt P22676 (P22676 whole entry, looked up): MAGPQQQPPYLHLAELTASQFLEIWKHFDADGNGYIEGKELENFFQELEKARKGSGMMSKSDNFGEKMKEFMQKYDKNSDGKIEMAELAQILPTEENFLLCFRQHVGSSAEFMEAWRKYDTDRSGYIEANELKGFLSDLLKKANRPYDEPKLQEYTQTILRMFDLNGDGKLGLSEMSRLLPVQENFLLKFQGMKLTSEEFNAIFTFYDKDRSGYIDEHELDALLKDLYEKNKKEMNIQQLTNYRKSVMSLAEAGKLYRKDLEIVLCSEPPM
inactive: erlotinib 0.021 | [1] 0.045 | [2] -0.04 | [3] -0.103 | [4] -0.077 | [5] 0.02 | [6] 0.043 | [7] 0.056 | [8] 0.065 | IRAK-1-4 Inhibitor I 0.08 | ibrutinib 0.085 | [9] 0.016 | ralimetinib 0 | [10] -0.083 | [11] -0.093 | [12] -0.025 | [13] -0.116 | [14] 0.028 | [15] -0.039 | [16] -0.014

BET1 (UniProt O15155)
Chain of UniProt O15155 (O15155 whole entry, looked up): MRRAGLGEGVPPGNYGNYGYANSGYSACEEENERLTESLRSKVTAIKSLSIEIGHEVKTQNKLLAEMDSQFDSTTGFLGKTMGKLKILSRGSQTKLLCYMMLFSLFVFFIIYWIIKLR
inactive: erlotinib 0.025 | [1] -0.092 | [2] -0.059 | [3] 0.033 | [4] 0.08 | [5] 0.033 | [6] -0.015 | [7] 0.039 | [8] 0.018 | IRAK-1-4 Inhibitor I 0.006 | ibrutinib -0.03 | [9] 0.041 | ralimetinib -0.085 | [10] 0.01 | [11] 0.035 | [12] 0.033 | [13] -0.01 | [14] -0.019 | [15] 0.001 | [16] -0.001
